Results from PubChem BioAssay.
Values joined by “and” are separate entries in the source; they are usually repeats but may differ in a detail not shown here. Equal entries are not always repeated. Active and inactive are the calls of the source.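 How the source made its calls: active means binding below the plate cutoff, the plate median minus 3 SD, with a reading above zero; inconclusive means below the plate cutoff but reading exactly zero; inactive means the rest.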 Peptide text beside a SMILES is read from it.

system: anti-desmoglein-3 scFv antibody binding to human DSG3; test: inhibitors of anti-DSG3 scFv binding to DSG3, pilot screen, biochemical, validation compound set, bead-based, flow cytometry (AID 588368); details: Protein G beads, DSG3-Fc, scFv-GFP binding, at 10 µM, stronger effect = lower value;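 further: signal is the median channel fluorescence of bead-bound GFP antibody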

Row | Compound | binding (% of control)
1 | CC(C)(C)OC(=O)N1CC(O)CC1C(=O)OCC(=O)c1ccc(Cl)cc1 (centres undefined) | 98.2% (inactive)
2 | O=C(O)c1ccc(OCCn2ccnc2)cc1 | 101% (inactive)
3 | CCOc1ccc2ccccc2c1CNc1nnnn1C | 98.4% (inactive)
4 | COc1ccccc1N1C(=O)C2CC(C)=C(C)CC2C1=O (centres undefined) | 99% (inactive)
5 | Cc1coc2c1c(C)cc1oc(=O)c(Cc3ccccc3)c(C)c12 | 97.9% (inactive)
6 | COc1cc2c3c(c1)C(C)CC(C)(C)N3C(=O)C2=O (centres undefined) | 105% (inactive)
7 | NS(=O)(=O)c1cc2c(cc1Cl)NCNS2(=O)=O | 105% (inactive)
8 | O=C(O)C1Cc2ccccc2CN1S(=O)(=O)c1ccccc1 (centres undefined) | 104% (inactive)
9 | COc1cccc(C2CC(=O)C3=C(C2)Nc2ccccc2N(C(=O)CCC(=O)O)C3c2ccc(F)cc2)c1 (centres undefined) | 102% (inactive)
10 | CCC(C(=O)Nc1ccc2c(c1)OCCO2)c1ccccc1 (centres undefined) | 101% (inactive)
11 | COc1ccc(C2C(C(=O)c3ccco3)=C(O)C(=O)N2CC2CCCO2)cc1 (centres undefined) | 98.9% (inactive)
12 | C=CCNC(=O)c1ccc(-c2cccc([N+](=O)[O-])c2)o1 | 101% (inactive)
13 | CC12CCC(C(=O)N(CCC#N)CCC#N)(CC1=O)C2(C)C (centres undefined) | 100% (inactive)
14 | CC(=O)c1c(C)c(C)c2n1CCn1c(C)ccc1-2 | 116% (inactive)
15 | COc1cc2cc(C)nc(Cc3cccc4ccccc34)c2cc1OC | 101% (inactive)
16 | Cc1oc2cc(O)cc(O)c2c(=O)c1-c1ccc2c(c1)OCCCO2 | 101% (inactive)
17 | O=CNC1CCCc2c1[nH]c1ccc(Cl)cc21 (centres undefined) | 95.9% (inactive)
18 | COc1ccc2cc(C3(C)NC(=O)NC3=O)ccc2c1 (centres undefined) | 99.7% (inactive)
19 | CC1(C)CC(=O)c2c(nc3ccccc3c2N)C1 | 102% (inactive)
20 | Cc1ccccc1C(=O)Oc1ccc(Sc2ccc(O)cc2)cc1 | 97.6% (inactive)

Row | Compound | binding (% of control)
21 | O=C(NC1CC1)C1CCN(C2CCN(C(=O)Cc3ccc(F)cc3)CC2)CC1 | 98.3% (inactive)
22 | CCc1cc(/C(Cc2ccccn2)=N\O)c(O)cc1O | 101% (inactive)
23 | CC(=O)NC(CC(C)C)C(=O)NC(Cc1ccccc1)C(N)=O (stereo not drawn) (Ac-Leu-Phe-NH2; configuration not given here) | 103% (inactive)
24 | CN(C)c1ccc(C(CN)c2c[nH]c3ccccc23)cc1 (centres undefined) | 102% (inactive)
25 | CCn1cc(C(=O)O)c(=O)c2ccc(C)nc21 | 108% (inactive)
26 | CN1[C@@H]2CC(OC(=O)[C@H](CO)c3ccccc3)C[C@H]1[C@@H]1O[C@@H]12 (some centres undefined) | 101% (inactive) and 98.7% (inactive)
27 | CCOc1cc2c3c(c1)C(C)=CC(C)(C)N3C(=O)C2=O | 101% (inactive)
28 | Cc1ccc(C)c(OCCCC(C)(C)C(=O)O)c1 | 96.4% (inactive)
29 | CC1(C)C(=O)OC(C(=O)c2ccc(Cl)cc2)C(C)(C)C1=O (centres undefined) | 99.3% (inactive)
30 | CC1(CC(=O)Nc2ccccc2)NC(=S)N(c2ccccc2)N1 (centres undefined) | 99.1% (inactive)
31 | COc1cc2c(cc1OC)C(C)=NC1(CCCCC1)C2 | 131% (inactive)
32 | Cc1occc(=O)c1O | 98.1% (inactive)
33 | COC1CCN(Cc2cn(Cc3ccccc3)nc2-c2cc3ccccc3o2)CC1 | 105% (inactive)
34 | COc1cccc2c(O)cc(=O)n(C)c12 | 101% (inactive)
35 | CCN1C(=O)C(CC(=O)Nc2ccc(F)cc2)N(Cc2ccco2)C1=S (centres undefined) | 99.9% (inactive)
36 | O=C(Cc1ccccc1[N+](=O)[O-])NCc1ccncc1 | 98.2% (inactive)
37 | O=C1CC2(CCCC2)CC(=O)N1CCCCN1CCN(c2ncccn2)CC1 | 101% (inactive)
38 | CCC(=O)c1ccc(OCc2ccc(C(=O)OC)cc2)cc1 | 96.4% (inactive)
39 | COc1cccc(NC(=O)C2CC(=O)OC23CCOC(C)(C)C3)c1 (centres undefined) | 101% (inactive)
